Source: ChEMBL document CHEMBL3433997, “St. Jude Leishmania screening dataset” (2016)

How the values were obtained:
Format in all cases: functional
[1] = target: Solute carrier family 2, facilitated glucose transporter member 1 (Homo sapiens) (UniProt P11166); assay: ST_JUDE_LEISH: Cytotoxicity at 2uM final concentration against transgenic Leishmania Mexicana promastigotes LmGLUT1 that are glucose transport deficient and complemented with the human glucose transporter GLUT1. Activity is measured by DNA content using SYBR green in vitro
Solute carrier family 2, facilitated glucose transporter member 1 (Homo sapiens), sequence (P11166 whole entry): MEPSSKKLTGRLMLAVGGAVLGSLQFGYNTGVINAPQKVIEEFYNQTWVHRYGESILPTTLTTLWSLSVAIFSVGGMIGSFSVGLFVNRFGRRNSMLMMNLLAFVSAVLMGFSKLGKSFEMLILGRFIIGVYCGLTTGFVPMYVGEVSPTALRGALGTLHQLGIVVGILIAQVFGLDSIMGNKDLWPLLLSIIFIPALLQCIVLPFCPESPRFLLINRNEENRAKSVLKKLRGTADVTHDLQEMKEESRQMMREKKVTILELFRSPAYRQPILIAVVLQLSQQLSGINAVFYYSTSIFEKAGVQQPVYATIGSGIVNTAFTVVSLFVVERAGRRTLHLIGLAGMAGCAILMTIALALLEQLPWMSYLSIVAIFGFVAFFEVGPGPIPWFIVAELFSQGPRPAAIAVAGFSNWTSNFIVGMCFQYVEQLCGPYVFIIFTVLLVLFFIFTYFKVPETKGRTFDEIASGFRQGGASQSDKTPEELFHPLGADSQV

[2] = target: Hexose transporter 1 (Plasmodium falciparum) (UniProt O97467); assay: ST_JUDE_LEISH: Cytotoxicity at 2uM final concentration against transgenic Leishmania Mexicana promastigotes LmPfHT that are glucose transport deficient and complemented with the Plasmodium falciparum hexose transporter. Activity is measured by DNA content using SYBR green in vitro
[3] = target: Glucose transporter (Leishmania mexicana) (UniProt O61059); assay: ST_JUDE_LEISH: Cytotoxicity at 2uM final concentration against transgenic Leishmania Mexicana promastigotes LmGT2 that are glucose transport deficient and complemented with the L. Mexicana glucose transporter 2. Activity is measured by DNA content using SYBR green in vitro

## CN(C(=O)/C=C/c1c(Cl)cccc1Cl)C1CCN(CCCCCNC(=O)/C=C/c2ccc(Cl)c(Cl)c2)CC1
[1]
  inhibition: 2.14%
[2]
  inhibition: 2.38%
[3]
  inhibition: 1.38%

## FC(F)(F)c1cnc(Sc2nnc(-c3ccncc3)o2)c(Cl)c1
[1]
  inhibition: -0.19%
[2]
  inhibition: -5.1%
[3]
  inhibition: 9.49%

## COc1ccccc1-c1ccc(CNC(=O)C(CN2CCN(C)CC2)c2ccccc2)cc1 (stereo not given)
[1]
  inhibition: 2.94%
[2]
  inhibition: 1.12%
[3]
  inhibition: 2.44%

## COc1ccccc1NC(=O)Nc1cccc(-c2cccc(-c3nc4cc(C(F)(F)F)ccc4[nH]3)c2)c1
[1]
  inhibition: -1.22%
[2]
  inhibition: -0.1%
[3]
  inhibition: 0.05%

## CN1CCN(CCCN(Cc2ccc(-c3cccc(CNCc4ccc5c(c4)OCO5)c3)cc2)C(=O)CCC2CCCC2)CC1
[1]
  inhibition: 2.35%
[2]
  inhibition: 2.56%
[3]
  inhibition: -0.03%

## Fc1ccc2[nH]c(-c3ccc(-c4ccc(CNCCc5ccncc5)cc4)s3)nc2c1
[1]
  inhibition: 5.54%
[2]
  inhibition: 4.96%
[3]
  inhibition: 7.86%

## CCCN(CC)CCOC(=O)c1ccccc1
[1]
  inhibition: 8.35%
[2]
  inhibition: 7.44%
[3]
  inhibition: 9.33%

## Cc1ccccc1OCC(O)CN1CCC(C2CCN(CC(O)COc3ccccc3C)CC2)CC1 (stereo not given)
[1]
  inhibition: 2.25%
[2]
  inhibition: 2%
[3]
  inhibition: 2.28%

## Cc1cccc2nc(-c3ccc(-c4ccc(CN5CCCC(N)C5)cc4)s3)[nH]c12 (stereo not given)
[1]
  inhibition: 0.2%
[2]
  inhibition: 0.06%
[3]
  inhibition: 0.74%

## FC(F)(F)c1cccc(Nc2nc3nonc3nc2NC2C3CC4CC(C3)CC2C4)c1 (stereo not given)
[1]
  inhibition: 3.05%
[2]
  inhibition: 1.79%
[3]
  inhibition: 0.47%

## O=S(=O)(NCCN1CCCC1)c1cccc(-c2cccc(CNCc3ccsc3)c2)c1
[1]
  inhibition: -0.74%
[2]
  inhibition: -0.16%
[3]
  inhibition: 1.71%

## Cc1nnc(NC(=O)c2cn(-c3ccccc3)nc2-c2ccccc2C)o1
[1]
  inhibition: 1.69%
[2]
  inhibition: 2.78%
[3]
  inhibition: 2%

## CCCn1cc2c(ccc3nc(N)nc(N)c32)n1
[1]
  inhibition: 0.63%
[2]
  inhibition: 0.8%
[3]
  inhibition: 0.23%

## OC1(C(F)(F)F)CC(c2ccccc2)=NN1c1nncc(-c2ccccc2)n1 (stereo not given)
[1]
  inhibition: 0.8%
[2]
  inhibition: 0.53%
[3]
  inhibition: 1.18%

## O=C(NCC1CCCCC1)c1cc(=O)c2ccccc2o1
[1]
  inhibition: 8.02%
[2]
  inhibition: 10.2%
[3]
  inhibition: 11.7%

## CC(=O)Nc1ccc(C(=O)Nc2cccc(-c3ccc(-c4nc5cc(C(F)(F)F)ccc5[nH]4)cc3)c2)cn1
[1]
  inhibition: 2.59%
[2]
  inhibition: -0.8%
[3]
  inhibition: 3.05%

## CCCCCCCCCN(CCC)C(=O)[C@@H]1OC(C(=O)OC(c2ccccc2)c2ccccc2)=C[C@H](NC(=O)OC(C)(C)C)[C@H]1NC(C)=O
[1]
  inhibition: 2.98%
[2]
  inhibition: 2.98%
[3]
  inhibition: 1.47%

## O=C(Nc1ccc(Br)cc1)c1cc(Br)ccc1NS(=O)(=O)c1ccc(C(F)(F)F)cc1
[1]
  inhibition: 0.82%
[2]
  inhibition: 0.98%
[3]
  inhibition: 0.46%

## COc1cc2c(cc1O)[C@@H]1[C@H](O)[C@@H](O)C=C3CCN(C2)[C@H]31
[1]
  inhibition: 4.04%
[2]
  inhibition: 3.79%
[3]
  inhibition: 1.58%

## Cc1cc(N/N=C/c2ccccc2[N+](=O)[O-])c2cc(C(F)(F)F)ccc2n1
[1]
  inhibition: -3.14%
[2]
  inhibition: 0.97%
[3]
  inhibition: 1.45%

## Cc1ccccc1C1CCN(C2CCC(NC(=O)/C=C/c3ccc(Cl)cc3)CC2)CC1 (stereo not given)
[1]
  inhibition: 1.76%
[2]
  inhibition: 2.6%
[3]
  inhibition: 2.42%

## Cc1ccccc1C1CCN(C2CCC(NC(=O)c3ccc(-c4ccccn4)s3)CC2)CC1 (stereo not given)
[1]
  inhibition: -4.15%
[2]
  inhibition: -2.96%
[3]
  inhibition: -1.37%

## COc1ccc(-c2c3c(=O)n(C)c(=O)n(C)c3c3nnc4ccccc4n23)cc1
[1]
  inhibition: 0.81%
[2]
  inhibition: 1.06%
[3]
  inhibition: 1.3%

## COc1ccc(C2CC(c3cccs3)=NN2C(=O)c2ccccc2)cc1OC (stereo not given)
[1]
  inhibition: 6.92%
[2]
  inhibition: 1.98%
[3]
  inhibition: 5.57%

## CCCCCOc1c(CCC)cc(Cc2cnc(N)nc2N)cc1CCC
[1]
  inhibition: 14.7%
[2]
  inhibition: 12.3%
[3]
  inhibition: 4.12%

## CC(C)CNCc1cccc(-c2cccc(CNc3ccc4ncccc4c3)c2)c1
[1]
  inhibition: 2.92%
[2]
  inhibition: 1.32%
[3]
  inhibition: 2.08%

## COc1ccc(CCC(C)N2CC(N)C(c3cn(C)c4cnccc34)C2)cc1 (stereo not given)
[1]
  inhibition: 9.7%
[2]
  inhibition: 9.62%
[3]
  inhibition: 7.69%

## COc1ccc(NC(=O)Nc2ccc(-c3cccc(-c4nc5cccc(C)c5[nH]4)c3)cc2)cc1
[1]
  inhibition: -1.37%
[2]
  inhibition: -1.2%
[3]
  inhibition: -0.2%

## O=C(Nc1cc(C(F)(F)F)cc(C(F)(F)F)c1)Nc1ccc(Cl)c(Cl)c1
[1]
  inhibition: 0.47%
[2]
  inhibition: 1.04%
[3]
  inhibition: 1.22%

## COc1ccc(CCNCCCCCCNCCc2ccc(OC)c(OC)c2Cl)c(Cl)c1OC
[1]
  inhibition: 0.05%
[2]
  inhibition: -0.34%
[3]
  inhibition: 0.35%

## Cc1ccc2nc(C)n(C3CCN(C(=O)C4(c5ccccc5)CC4)CC3)c2c1
[1]
  inhibition: 5.47%
[2]
  inhibition: 6.02%
[3]
  inhibition: 5.27%

## O=C(Nc1cccc(C(F)(F)F)c1)c1cccc(S(=O)(=O)NC2CCCN(CC3CCCCC3)C2)c1 (stereo not given)
[1]
  inhibition: 0.39%
[2]
  inhibition: 0.03%
[3]
  inhibition: 0.55%

## COc1ccc2ncc(C)c(CCN3CCC(NCc4ccc5c(n4)NC(=O)CS5)CC3)c2c1
[1]
  inhibition: 8.73%
[2]
  inhibition: 6.68%
[3]
  inhibition: 6.71%

## O=C(NCc1cccc(Cl)c1)c1ccc(CNC2CCN(Cc3ccccc3)CC2)cc1
[1]
  inhibition: -1.21%
[2]
  inhibition: -0.25%
[3]
  inhibition: 2.18%

## O=C(NCc1ccc(Cl)cc1)c1ccc(CN2CCCN(Cc3cccc(O)c3)CC2)cc1
[1]
  inhibition: 0.86%
[2]
  inhibition: 0.62%
[3]
  inhibition: 2.04%
